Experimental data from PubChem BioAssay (NCATS).
“And” between values parts separate entries of the source, which are not always exact repeats. Identical values can stand only once. Records with an inconclusive call do not appear. The source made the active and inactive calls. Unless noted, the call rests on the fitted dose curve; in most records, active means well fitted curve in the direction sought with a large enough effect; inconclusive means small, poorly fitted or top-dose-only effect, or another doubt; inactive means no such curve, though single readings can be large; an effect the other way counts as inactive or inconclusive.

Tests used:
[1] = target: Mitogen-activated protein kinase 10 (Mus musculus) (UniProt Q61831); assay: JNK3 AlphaScreen Assay (AID 530; active means well fitted curve in either direction with a large enough effect, not every such curve was filed as active;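 further: kinase came from lysate of stimulated human HepG2 cells; signal reports phosphorylation of biotinylated GST-cJun 1-79 at Ser73 with 10 µM ATP; on the % scale 0 is the no-effect control and ±100 the full control effect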); details: JNK3 lysate, c-Jun phosphorylation; series mostly up to 57.1 µM
In short: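 Activity was read by AlphaScreen after JNK3-containing HepG2 lysate (cytokine pre-activated) phosphorylated biotinylated GST-cJun with 10 uM ATP at room temperature. Phospho-Ser73 cJun antibody with Protein-A acceptor beads provided detection.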

[2] = Cell Viability - N2a (AID 540); details: N2a mouse neuroblastoma cell viability; series mostly up to 92.2 µM;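 further: plate controls were DMSO alone for no effect and tamoxifen control for full effect; nearly all actives have a fitted effect of over 45% in size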
In short: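 CellTiter-Glo ATP luminescence, read 20 min after reagent at room temperature, reported viability following 40 h compound treatment at 37 °C. N2a mouse neuroblastoma cells seeded 1500/well; Hill equation gave AC50.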

[3] = Cell Viability - NIH 3T3 (AID 541); details: NIH 3T3 cell viability, qHTS; series mostly up to 92.2 µM;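 further: cells exposed to compound for 40 hours; nearly all actives have a fitted effect of over 25% in size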; further: potency means the concentration at half of the fitted maximal effect
In short: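 Intracellular ATP (CellTiter-Glo luminescence, 20 min at room temperature) measured after 40 hr compound exposure at 37 °C of 1000 NIH 3T3 mouse fibroblasts/well in complete medium; AC50 derived by Hill-equation modelling of qHTS concentration-response curves.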

[4] = Cell Viability - HUV-EC-C (AID 542); details: HUV-EC-C endothelial cell viability, qHTS; series mostly up to 92.2 µM;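 further: cells exposed to compound for 40 hours; on the % scale 0 is the no-effect control and ±100 the full control effect; nearly all actives have a fitted effect of over 35% in size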
In short: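 CellTiter-Glo luminescence measured ATP loss in HUV-EC-C cells (1000/well) after 40 hr compound exposure at 37 °C, in complete culture medium. Concentration-response data were Hill-fitted to give AC50.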

[5] = Cell Viability - H-4-II-E (AID 543); details: H-4-II-E rat hepatoma viability; series mostly up to 92.2 µM;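 further: cells exposed to compound for 40 hours; on the % scale 0 is the no-effect control and ±100 the full control effect; nearly all actives have a fitted effect of over 35% in size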
In short: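 CellTiter-Glo luminescence (intracellular ATP) measured after 40 h compound exposure at 37 °C in H-4-II-E rat hepatoma cells seeded at 1500/well. Values are AC50s fitted with the standard Hill equation.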

[6] = Cell Viability - SH-SY5Y (AID 544); details: SH-SY5Y neuroblastoma cell viability; series mostly up to 92.2 µM;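 further: cells exposed to compound for 40 hours; nearly all actives have a fitted effect of over 55% in size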
In short: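 Cytotoxicity measured via ATP-dependent luciferase luminescence (CellTiter-Glo) following 40 h, 37 °C exposure of 1500 SH-SY5Y cells per well. Concentration-response data were fitted with the standard Hill equation to give AC50.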

[7] = Cell Viability - Renal Proximal Tubule (AID 545); details: renal proximal tubule cells viability, primary cells of rat origin; series mostly up to 91.7 µM;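 further: cells exposed to compound for 40 hours; nearly all actives have a fitted effect of over 40% in size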
In short: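 Cytotoxicity is scored as a concentration-dependent drop in cellular ATP in primary rat renal proximal tubule cells exposed for 40 hr. AC50 derives from Hill modelling.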

[8] = Cell Viability - Mesenchymal (AID 546); details: mesenchymal cells viability, qHTS; series mostly up to 91.7 µM;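 further: cells exposed to compound for 40 hours before reading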
In short: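 Human renal mesenchymal cells (glomerulus-derived), 1000 cells/well, 5 hr 37 °C pre-incubation; compound 40 hr, 37 °C; CellTiter-Glo, 20 min RT; luminescence; AC50 via Hill equation.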

[9] = Cellular Toxicity (caspase-3) HepG2 (AID 654); details: HepG2 caspase-3 activation, luminescence, 0% = DMSO only, 100% = tamoxifen; series mostly up to 92.2 µM;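 further: cells exposed to compound for 16 hours before reading; 0% = DMSO alone and 100% = caspase signal from 100 µM tamoxifen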
In short: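 Caspase 3/7 activation is measured as a luminescence increase (aminoluciferin substrate) after 16 h compound exposure of human hepatocarcinoma HepG2 cells. AC50 values are Hill fits, scaled between DMSO baseline and 100 uM tamoxifen stimulation.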

[10] = Cellular Toxicity (caspase-3) Jurkat (AID 655); details: Jurkat caspase-3 activation, luminescence, DMSO = 0%, tamoxifen = 100%; series mostly up to 92.2 µM;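 further: cells exposed to compound for 16 h at 37 °C before reading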
In short: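 Caspase 3/7 activation is scored as increased luminescence in Jurkat cells cultured with compound for 16 hours in complete medium. AC50 values come from Hill fits of qHTS concentration-response data normalized to DMSO and 100 uM tamoxifen controls.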

[11] = Cellular Toxicity (caspase-3) HUV-EC-C (AID 656); details: HUV-EC-C cells, caspase-3 activation (apoptosis), vehicle = 0, 100 µM tamoxifen = 100%; series mostly up to 92.2 µM
In short: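 Read-out: luminescence proportional to caspase 3/7 activity, measured 20 min after adding Caspase-Glo 3/7 reagent. Cells (HUV-EC-C) had received compound for 16 hr at 37°C. Increases relative to DMSO and 100 uM tamoxifen gave concentration-response AC50 values.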

[12] = Cellular Toxicity (caspase-3) SHSY5Y (AID 657); details: SH-SY5Y caspase-3 activation, DMSO zero, 10 µM staurosporine = 100%; series mostly up to 91.7 µM;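 further: cells exposed to compound for 16 hours at 37 °C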
In short: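 Cells plated and incubated 5 h at 37 °C, dosed over a concentration range, incubated 16 h, then given Caspase-Glo 3/7 reagent for 1 h at room temperature before luminescence reading. Staurosporine (10 uM) defined full stimulation.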

[13] = Cellular Toxicity (caspase-3) BJ (AID 658); details: BJ fibroblasts, luminescence, normalized: DMSO 0%, staurosporine 100%; series mostly up to 91.7 µM
In short: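 qHTS, BJ fibroblasts, 1000 cells/well; 5 hr preincubation, 16 hr compound, 37 °C; Caspase-Glo 3/7 reagent, 1 hr RT; luminescence. DMSO = 0%, 10 uM staurosporine = 100%. Hill-equation AC50.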

[14] = Cellular Toxicity (caspase-3) MRC-5 (AID 659); details: MRC-5 cells, luminescence, normalized: DMSO 0%, 10 µM staurosporine 100%; series mostly up to 91.7 µM;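 further: cells exposed to compound for 16 h at 37 °C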
In short: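 MRC-5 fibroblasts, 1500/well; 16 h cpd, 37 °C; Caspase-Glo 3/7, 1 h RT; lumi read. Norm: DMSO = 0%, 10 uM staurosporine = 100%. Hill-fit AC50 from qHTS conc-response.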

[15] = Cellular Toxicity (caspase-3) Mesangial (AID 660); details: mesangial cells, normalized: DMSO 0%, 100 µM tamoxifen 100%; series mostly up to 91.7 µM;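 further: cells exposed to compound for 16 h before the caspase read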
In short: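 Caspase 3/7 activation measured by Caspase-Glo 3/7 luminescence (20 min, room temperature) following 16 h exposure of mesangial cells (1000/well); AC50 from Hill-equation fit, normalized to DMSO and 100 uM tamoxifen.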

[16] = Cellular Toxicity (caspase-3) SK-N-SH (AID 661); details: SK-N-SH caspase-3 activation, qHTS, DMSO as zero, staurosporine as full; series mostly up to 91.7 µM
In short: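 Caspase 3/7 activation was read by luminogenic substrate cleavage after 16 hour treatment of SK-N-SH cells. Signal was scaled between DMSO and 10 uM staurosporine, and concentration-response data were fitted with the Hill equation for AC50.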

[17] = target: Glucocorticoid receptor (Homo sapiens) (UniProt P04150); assay: GR-GFP Redistribution (AID 450;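 active means compounds whose dose series gives a full or clear partial fitted curve of increased nuclear translocation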; further: potency means the concentration at half of the fitted maximal effect); details: U2OS GR-GFP nuclear translocation, laser cytometry, 2 h
[18] = target: Glucocorticoid receptor (Homo sapiens) (UniProt P04150); assay: GR-EFC Redistribution (AID 451; calls by dose curve; further: potency means the concentration at half of the fitted maximal effect); details: CHO-K1 GR-EFC translocation, beta-gal luminescence, 2 h
In short: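 CHO-K1 cells expressing nuclear EA and GR-ED fragments of b-gal; compounds titrated up to 46 uM final, 2 h at 37 C. GR nuclear translocation read as complemented b-gal luminescence after 1 h RT detection.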

[19] = target: 3',5'-cyclic-AMP phosphodiesterase 4B (Homo sapiens) (UniProt Q07343); assay: qHTS Assay for Inhibitors of PDE-IV (AID 607; active means well fitted activation curve with a large enough effect in the main read-out, with a control signal flat, not every such curve was filed as active; further: % of control where 0% means no effect); details: HEK293 ACTOne CNG channel cells, membrane potential fluorescence; series mostly up to 22.9 µM
In short: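 Cell-based read-out of cAMP via a modified cyclic nucleotide-gated channel and membrane potential dye (535/590 nm) in HEK293 cells expressing PDE4 endogenously. Compounds tested up to 22.9 uM final; 100 uM RO 20-1724 reference.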

[20] = Stat Signaling Pathway (AID 446; active means well fitted curve in either direction with a large enough effect, not every such curve was filed as active;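 further: ME-180 cervical cancer cells given 40 pM IL-6 alongside compound; SIE-controlled beta-lactamase reporter measured as 460/530 nm FRET emission ratio; on the % scale 0 is the no-effect control and ±100 the full control effect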); details: ME-180 (cervical carcinoma) SIE beta-lactamase reporter, IL-6 stimulated, 5 h; series mostly up to 17.2 µM
In short: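 FRET read-out (405 nm excitation, 460/530 nm emission) of a beta-lactamase reporter under a STAT-inducible element in ME-180 cervical carcinoma cells. Cells with compound receive 40 pM IL-6 for 5 h. Values are normalised to AC90 stimulation and AC90 JAK-inhibitor controls.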

Chain of 3',5'-cyclic-AMP phosphodiesterase 4B (Homo sapiens) (Q07343 whole entry, looked up): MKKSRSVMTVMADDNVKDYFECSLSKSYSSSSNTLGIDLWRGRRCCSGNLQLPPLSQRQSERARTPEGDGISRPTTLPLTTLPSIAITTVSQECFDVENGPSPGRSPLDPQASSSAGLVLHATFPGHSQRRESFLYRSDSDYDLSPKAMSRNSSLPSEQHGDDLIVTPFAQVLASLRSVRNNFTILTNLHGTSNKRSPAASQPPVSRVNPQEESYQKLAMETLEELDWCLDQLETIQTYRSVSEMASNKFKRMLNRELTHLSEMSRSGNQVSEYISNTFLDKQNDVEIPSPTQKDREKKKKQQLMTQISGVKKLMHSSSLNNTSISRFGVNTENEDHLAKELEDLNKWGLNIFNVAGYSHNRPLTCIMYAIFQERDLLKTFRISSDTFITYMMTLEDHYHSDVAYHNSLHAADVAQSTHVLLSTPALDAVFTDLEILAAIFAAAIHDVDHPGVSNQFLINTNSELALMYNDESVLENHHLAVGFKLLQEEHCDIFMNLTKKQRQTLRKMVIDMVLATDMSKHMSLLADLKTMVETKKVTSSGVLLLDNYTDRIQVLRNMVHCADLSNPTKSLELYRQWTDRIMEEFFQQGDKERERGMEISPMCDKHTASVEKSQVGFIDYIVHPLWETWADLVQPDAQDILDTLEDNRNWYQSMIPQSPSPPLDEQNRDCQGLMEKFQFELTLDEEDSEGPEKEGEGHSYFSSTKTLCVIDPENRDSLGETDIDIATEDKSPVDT
Chain of Glucocorticoid receptor (Homo sapiens) (P04150 whole entry, looked up, the tested form may be a part): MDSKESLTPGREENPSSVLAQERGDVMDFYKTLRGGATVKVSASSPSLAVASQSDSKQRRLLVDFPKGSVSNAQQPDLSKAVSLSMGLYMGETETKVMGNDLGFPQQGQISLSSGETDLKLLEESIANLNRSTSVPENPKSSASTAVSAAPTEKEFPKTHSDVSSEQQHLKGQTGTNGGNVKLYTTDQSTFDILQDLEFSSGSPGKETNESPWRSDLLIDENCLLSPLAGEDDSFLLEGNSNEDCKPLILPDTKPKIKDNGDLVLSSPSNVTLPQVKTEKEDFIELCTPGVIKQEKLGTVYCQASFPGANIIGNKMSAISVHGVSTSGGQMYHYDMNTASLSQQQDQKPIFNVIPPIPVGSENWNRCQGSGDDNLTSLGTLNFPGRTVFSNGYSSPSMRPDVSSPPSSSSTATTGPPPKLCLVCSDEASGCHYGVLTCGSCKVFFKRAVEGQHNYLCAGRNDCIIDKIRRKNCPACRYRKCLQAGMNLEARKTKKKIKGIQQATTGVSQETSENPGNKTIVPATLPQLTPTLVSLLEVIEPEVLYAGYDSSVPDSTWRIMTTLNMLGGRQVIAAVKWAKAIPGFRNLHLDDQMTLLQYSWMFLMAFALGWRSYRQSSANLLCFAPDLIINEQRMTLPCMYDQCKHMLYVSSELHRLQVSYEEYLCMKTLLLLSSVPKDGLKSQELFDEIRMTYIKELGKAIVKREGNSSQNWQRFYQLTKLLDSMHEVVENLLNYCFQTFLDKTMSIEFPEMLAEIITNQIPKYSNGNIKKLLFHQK

CC(=O)O[C@@H]1CC(C)=C2[C@H]1[C@H](C)CC[C@H]2/C=C(\C)C(=O)O
inactive: outcome [1] | outcome [2] | Potency [3] | outcome [4] | outcome [5] | outcome [6] | outcome [7] | outcome [8] | outcome [9] | outcome [10] | outcome [11] | outcome [12] | outcome [13] | outcome [14] | outcome [15] | outcome [16]

CC(=O)O[C@H]1C(=O)[C@@]2(C)[C@H]([C@H](OC(=O)c3ccccc3)[C@]3(O)C[C@H](OC(=O)[C@H](O)[C@@H](NC(=O)c4ccccc4)c4ccccc4)C(C)=C1C3(C)C)[C@]1(OC(C)=O)CO[C@@H]1C[C@@H]2O
inactive: Potency [17] > 46 µM | Potency [18] > 46 µM | outcome [1] | outcome [19]

COc1ccc(C[C@H](N)C(=O)N[C@@H]2[C@H](O)[C@H](n3cnc4c(N(C)C)ncnc43)O[C@@H]2CO)cc1
inactive: Potency [17] > 20.6 µM | Potency [18] > 20.6 µM | outcome [1] | outcome [19]

O=C1NC(=O)C(c2cn(-c3ccccc3)nc2-c2ccc(F)cc2)N1 (stereo not given)
inactive: outcome [20] | Potency [17] > 20.6 µM

Cc1ccccc1CN1C2=NCCN2C(=O)C2=C1CCN(Cc1ccccc1)C2
inactive: outcome [20] | Potency [17] > 46 µM | Potency [18] > 9.22 µM | activity change, negative = inhibition [1] -0.448% [at 11.4 µM] | outcome [19]

Cc1ccc(N)cc1O
inactive: outcome [1] | outcome [2] | Potency [3] | outcome [4] | outcome [5] | outcome [6] | outcome [7] | outcome [8] | outcome [9] | outcome [10] | outcome [11] | outcome [12] | outcome [13] | outcome [14] | outcome [15] | outcome [16]

CC[C@]1(O)CC2CN(CCc3c([nH]c4ccccc34)[C@@](C(=O)OC)(c3cc4c(cc3OC)N(C=O)[C@H]3[C@@](O)(C(=O)OC)[C@H](OC(C)=O)[C@]5(CC)C=CCN6CC[C@]43[C@@H]65)C2)C1 (stereo not given in full)
inactive: outcome [20] | Potency [17] > 20.6 µM

COc1ccc2c(OC)c3ccoc3nc2c1OC
inactive: outcome [20] | Potency [17] > 20.6 µM and > 46 µM | Potency [18] > 20.6 µM and > 46 µM | outcome [1] | outcome [19]

Nc1ccccc1N
inactive: outcome [1] | outcome [2] | outcome [4] | outcome [8] | outcome [9] | outcome [11] | outcome [12] | outcome [13] | outcome [14] | outcome [16]
active: Potency [3] 6.31 µM
